Data taken from PubChem BioAssay (NCATS).
“And” between values parts separate entries of the source, which are not always exact repeats. Equal values may be shown once. Records with an inconclusive call do not appear. Unmarked numbers belong to inactive results. The source made the active and inactive calls. Calls follow the shape of the dose curve; as a rule, active = well fitted inhibition curve with a large enough effect; inconclusive = small, poorly fitted or top-dose-only effect; inactive = flat fitted curve, though single readings scatter.

Each molecule was assayed on CRL-7250 (assay: Cytotoxic Profiling of Annotated Libraries Using Quantitative High-Throughput Screening (AID 1296008; also: nearly all actives have a fitted effect of over 60% in size)). Conditions: Five cell lines viability, CellTiter-Glo ATP luminescence, 48-72 h; max response: hits give low values.
In short: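 Cytotoxicity was measured as CellTiter-Glo ATP luminescence, read after 10 min at room temperature. Compound treatment of the cells lasted 48 or 72 hr at 37 degrees Celsius in a qHTS format.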
% is scaled to controls: 0 for no effect and ±100 for the full control effect; potency is read from the fitted curve at half-maximal effect.

| Compound | max response | Potency | outcome |
| --- | --- | --- | --- |
| C[C@]12CCC3c4ccc(O)cc4CCC3C1CCC2=O (some centres undefined) | -16.8% | – | – |
| C[C@@H]1CCN(C(=O)CC#N)C[C@H]1N(C)c1ncnc2[nH]ccc12 | -14.7% | – | – |
| Cc1nc(N)sc1-c1ccnc(Nc2ccc(N3CCOCC3)cc2)n1 | – | 9.35 µM (active) and 5.17 µM (active) | – |
| CC(C)[C@H](CO)Nc1nc(Nc2ccc(C(=O)O)c(Cl)c2)c2ncn(C(C)C)c2n1 | – | – | inactive |
| C=C1C(=O)OC2C=C(C)CCC=C(C)CCC12 (centres undefined) | 0.517% | – | – |
| O=c1cc(N2CCOCC2)oc2c(-c3cccc4c3sc3ccccc34)cccc12 | -14.3% | – | – |
| NC(=O)c1cccc(-c2cc(Nc3ccc(OC(F)(F)F)cc3)ncn2)c1 | -7.69% and -0.175% | – | – |
| C[N+]1(C)[C@@H]2CC(OC(=O)[C@H](CO)c3ccccc3)C[C@H]1[C@H]1O[C@@H]12 (some centres undefined) | 4.18% | – | – |
| OC[C@H]1O[C@@H](n2cnc3c2NC=NC[C@@H]3O)C[C@H]1O | 2.48% | – | – |
| CC(C)C(=O)Nc1ncc(-c2cc(C(F)F)nn2-c2c(Cl)cccc2Cl)s1 | -16.9% | – | – |
| O=c1c(O)c(-c2ccc(O)cc2)oc2cc(O)cc(O)c12 | – | – | inactive |
| Cc1c[nH]c(C=C2C(=O)Nc3ccccc32)c1CCC(=O)O | – | 6.62 µM (active) | – |
| O=C(O)[C@H]1O[C@H](Oc2cc3oc(-c4ccccc4)cc(=O)c3c(O)c2O)[C@H](O)[C@@H](O)[C@H]1O | -6.52% | – | – |
| Nc1ncnc2c1ncn2[C@@H]1O[C@@H](CO)[C@H](O)[C@H]1O | – | – | inactive |
